# Source: PubChem BioAssay AID623870 (Broad Institute, 2012)
# Out of some 390,000 compounds screened, about 2,600 (0.67%) were called active. The list comes from a sample in which actives are over-represented; it also holds similar structures and randomly drawn compounds. Values without a mark were called inactive.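 How the source made its calls: active means mean inhibition of replicates at least 50% and at least half of replicates each reaching 50%; inconclusive means half or more replicates reach 50% but mean below 50%; inactive means the rest.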
# Target: Transforming acidic coiled-coil-containing protein 3 (Homo sapiens) (UniProt Q9Y6A5)
# Assay: disruptors of ARNT/TACC3 protein interaction, primary screen, biochemical, AlphaScreen, single concentration (AID 623870);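 further: 0% = complete ARNT plus TACC3 wells and 100% = ARNT alone without TACC3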
# Settings: AlphaScreen His-ARNT PAS-B/GST-TACC3 binding, luminescence; at 9.99 µM; hits give high values; TACC3 fragment carries E629A point mutation
row,SMILES,inhibition
1,COc1cc(NC(=O)CSc2ccc(-c3cccnc3)nn2)cc(OC)c1,-3.2%
2,CC1=NNC(=O)C1CC(=O)N/N=C/c1ccncc1 (stereo not drawn),3.25%
3,COc1ccc(NC(=O)N(C)C[C@H]2Oc3c(NC(=O)NC(C)C)cccc3C(=O)N([C@@H](C)CO)C[C@H]2C)cc1,-14%
4,CCOC(=O)N1CCN(C(c2cccnc2)c2ccc3cccnc3c2O)CC1 (stereo not drawn),61.4% (active)
5,C[C@H](CO)N1C[C@H](C)[C@@H](CN(C)C)OCCCC[C@H](C)Oc2ccc(NC(=O)C3CCCCC3)cc2C1=O,-2.97%
6,CC(C)CN(C(=O)COC(=O)c1ccc2ccccc2c1)c1c(N)n(Cc2ccccc2)c(=O)[nH]c1=O,-0.235%
7,CCC(C)[C@@H](C(=O)N1CCNCC1)n1cc(CCCCN)nn1 (stereo partly drawn),7.8%
8,CNC[C@H]1Oc2cc(C#Cc3ccccn3)ccc2S(=O)(=O)N([C@H](C)CO)C[C@@H]1C,47.7% (active)
9,Cc1cc(C(=O)N/N=C/c2cc([N+](=O)[O-])cc(C)c2O)n[nH]1,64.3% (active)
10,CCN(CC)c1ccc(/C=N/NC(=O)CNC(=O)c2cccs2)cc1,-3.55%
11,O=C(c1ccccc1)c1cccn1CC(=O)N1CCN(c2ccc(F)cc2)CC1,1.56%
12,COc1ccc(S(=O)(=O)N2C[C@@H](O)COC[C@H]3O[C@H](CC(=O)N[C@H]4CCN(Cc5ccccc5)C4)CC[C@@H]32)cc1,-2.17%
13,CC(C)(C)[S@](=O)N1Cc2cc(C(=O)N3CCCCC3)nc(-c3cccc(-c4ccccc4F)c3)c2[C@@H]1CCO,9.08%
14,CN1CCN(C(=O)c2cc3c(c(-c4cccc(-c5ccc(C(=O)N(C)C)cc5)c4)n2)[C@@H](CCO)N([S@](=O)C(C)(C)C)C3)CC1,-5.08%
15,COCC(=O)N1C[C@@H](C)[C@H](OC)CN(C)C(=O)c2ccc(NC(=O)c3ccc(OC)cc3)cc2OC[C@@H]1C,-7.16%
16,COCC#Cc1cnc2c(c1)C(=O)N([C@@H](C)CO)C[C@@H](C)[C@H](CN(C)C(=O)c1cnccn1)O2,4.05%
17,O=C(C[C@@H]1C[C@H]2c3cc(NC(=O)C4CCOCC4)ccc3O[C@H]2[C@H](CO)O1)NCc1ccc2c(c1)OCO2,-5.45%
18,CN(C)C(=O)[C@@H]1[C@@H](CO)[C@@H]2Cn3c(cccc3=O)[C@H]1N2CC1CCCCC1,10.9%
19,COc1ccccc1NC(=O)N[C@H]1CC[C@@H](CC(=O)N[C@@H](C)c2ccccc2)O[C@H]1CO,-7.69%
20,O=C(COC(=O)CSc1nnc(-c2ccc(Cl)cc2)o1)Nc1cc(Cl)cc(Cl)c1,2.05%
21,Cc1c(CC(=O)NCC(=O)NCC(=O)O)c(=O)oc2cc3oc4c(c3cc12)CCCC4,50.6% (active)
22,O=C(NCCCc1ccccc1)C(=O)NCC1OCCN1S(=O)(=O)c1ccccc1 (stereo not drawn),0.478%
23,Clc1ccc(-c2cc(COc3ccccc3)no2)cc1Cl,1.19%
24,C[C@H]1CN([C@@H](C)CO)C(=O)c2cc(NC(=O)Nc3ccc4c(c3)OCO4)ccc2O[C@@H]1CN(C)Cc1ccc(Oc2ccccc2)cc1,28.7%

row,SMILES,inhibition
1,Cc1ccc(CC2CC(=O)N(c3nc(C)cc(C)n3)C2=O)cc1 (stereo not drawn),-8.57%
2,CO[C@H]1CN(C)C(=O)c2ccc(NC(C)=O)cc2OC[C@@H](C)N(C(=O)c2ccncc2)C[C@@H]1C,34.9%
3,O=C(C[C@H]1CC[C@H]2[C@@H](COC[C@@H](O)CN2Cc2ccccc2F)O1)NCc1ccccc1F,-10%
4,CC(=O)Nc1ccc2c(c1)C(=O)N(C)[C@H]1CC[C@@H](CC(=O)NCC3CC3)O[C@H]1CO2,-14.7%
5,Cc1ccc(Cc2nnc(SCC(=O)Nc3ccccc3C)[nH]c2=O)cc1,-1.06%
6,c1ccc(-c2cn3c(n2)CCc2ccc4cccnc4c2-3)cc1,64.1% (active)
7,CC[C@]1(O)CC2CN(CCc3c([nH]c4ccccc34)[C@@](C(=O)OC)(c3cc4c(cc3OC)N(C=O)[C@H]3[C@@](O)(C(=O)OC)[C@H](OC(C)=O)[C@]5(CC)C=CCN6CC[C@]43[C@@H]65)C2)C1 (stereo partly drawn),52.9% (active)
8,Cc1ccc(S(=O)(=O)N2CC(C)N(S(C)(=O)=O)C2)cc1 (stereo not drawn),-0.994%
9,COc1ccc(Cc2nnc(N/N=C/c3ccccc3O)[nH]c2=O)cc1OC,58.3% (active)
10,CCOc1cc(CNCc2ccccn2)ccc1OCC(=O)NC(C)(C)C,36.2%
11,O=C(CN1C(=O)COc2ccc(Cl)cc21)Nc1ccc(N2CCOCC2)cc1,2.76%
12,COCCNC(=O)C(OC(=O)c1cccs1)c1ccc(F)cc1 (stereo not drawn),-9.93%
13,C[C@H]1CN([C@@H](C)CO)C(=O)c2cc(NC(=O)NC3CCCCC3)ccc2O[C@@H]1CN(C)C(=O)Nc1cccc2ccccc12,0.153%
14,Cc1ccccc1S(=O)(=O)N1C[C@H](O)COC[C@H]2O[C@H](CC(=O)N3CCCCC3)CC[C@@H]21,1.95%
15,Fc1ccccc1/C=N/Nc1cc(N2CCCCC2)ncn1,22.7%
16,CO[C@H]1CN(C)C(=O)c2cc(NC(=O)C3CCOCC3)ccc2OC[C@@H](C)N(Cc2cccnc2)C[C@@H]1C,-4.49%
17,O=C1c2cccc3cccc(c23)C(=O)N1CCCCCc1n[nH]c(=S)o1,28.3% (active)
18,O=C(NCCCn1ccnc1)c1cc(-c2ccccc2)on1,1.74%
19,CNC(=O)C[C@H]1CC[C@H]2[C@H](COc3ccc(NC(=O)c4cc(C)on4)cc3C(=O)N2C)O1,8.66% (active)
20,Cc1cccc(-c2ccc([C@@H]3[C@@H](CO)N4CCCCN(S(=O)(=O)c5cccs5)C[C@H]34)cc2)c1,14.3%
21,CCNC(=O)C[C@H]1CC[C@@H]2[C@H](COc3ccc(NC(=O)Nc4cccc(Cl)c4)cc3C(=O)N2C)O1,4.93%
22,COC1=C(N2CCOCC2)C(=O)c2ccccc2C1=O,60.4% (active)
23,C[C@@H]1CN([C@H](C)CO)S(=O)(=O)c2ccc(-c3cncnc3)cc2O[C@H]1CN(C)C(=O)Cc1ccccc1,-17%
24,CC(C)CC#Cc1cnc2c(c1)C(=O)N([C@@H](C)CO)C[C@H](C)[C@@H](CN(C)C(=O)c1ccc(F)cc1)O2,7.13%
